The values below come from PubChem BioAssay (NCI).

This is part of a sample that, as a whole, favours compounds with a hit. Of some 83,000 tested, about 20% had one in any assay.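 Activity criterion: percent growth below 10, measured after cells in 96-well plates were exposed to a single compound concentration for 48 hours.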 A number with no mark means an inactive call. Calls of active or inactive are those of the source.

Test systems include NCI-H23 lung; NCI-H226 lung; NCI-H322M lung; HOP-62 NSCLC; NCI-H460 lung; HOP-92 NSCLC; NCI-H522 lung; A549/ATCC NSCLC; 786-0 renal; COLO 205 colon; DU-145 prostate; K-562 leukemia; MDA-MB-231 breast; RXF 393 renal; SF-268 CNS; SF-295 CNS; SF-539 CNS; M14 melanoma; MALME-3M melanoma.
Common to all, as to experiment: NCI-60 one-dose screen, 48 h (100 = growth as untreated, 0 = no growth, -100 = all killed)
Conditions in all cases: 10 µM unless noted

In the case of `COc1cnc2c(c1)C(=O)c1c-2n(CCCn2ccnc2)c(=O)c2cc(Cl)ccc12`, the growth with NCI-H23 lung is -1.2% (active); in the test on NCI-H226 lung, 6.75% (active); in the test with NCI-H322M lung, 22.4%; with HOP-62 NSCLC, -16.7% (active); in the test with NCI-H460 lung, 1.24% (active); in the test with HOP-92 NSCLC, 31.8%. Moreover, the growth with NCI-H522 lung was 12.3%; in the test on A549/ATCC NSCLC it was 17.4%; in the test with 786-0 renal, -17.9% (active); in the test on COLO 205 colon it was 11.1%; in the test on DU-145 prostate it was 2.01% (active); with K-562 leukemia, 5.92% (active). In addition, the growth was 55.2% with MDA-MB-231 breast; -33.6% (active) in the test with RXF 393 renal; 21.9% in the test with SF-268 CNS; 0.124% (active) with SF-295 CNS; -11.6% (active) in the test with SF-539 CNS; -2.18% (active) in the test with M14 melanoma.
For the compound `COc1ccc(-c2nocc2-c2cc(OC)c(OC)c(OC)c2)cc1`, the growth in the test with NCI-H23 lung is 19.2%; in the test on NCI-H226 lung, 58.8%; in the test on NCI-H322M lung, 44.6%; in the test with HOP-62 NSCLC, 29.6%; in the test with NCI-H460 lung, 8.8% (active); in the test on HOP-92 NSCLC, 76%. Further, the growth is -5.37% (active) in the test on NCI-H522 lung; 25.4% with A549/ATCC NSCLC; 43.9% in the test with 786-0 renal; -12.4% (active) with COLO 205 colon; 15.2% in the test on DU-145 prostate; 12.8% in the test with K-562 leukemia. Besides, the growth was 60.3% with MALME-3M melanoma; 25.8% in the test with MDA-MB-231 breast; 39% in the test on SF-268 CNS; -4.64% (active) with SF-295 CNS; 2.52% (active) with SF-539 CNS; 3.03% (active) in the test with M14 melanoma.
As for `O=C(Nc1ccc(C2=NCCCN2)cc1)c1ccc(C(=O)Nc2ccc(C3=NCCCN3)cc2)nc1`, the growth with NCI-H23 lung was 102%; with NCI-H226 lung, 101%; in the test on NCI-H322M lung it was 111%; in the test with HOP-62 NSCLC, 97.2%; with NCI-H460 lung it was 107%; in the test on HOP-92 NSCLC, 131%. In addition, the growth with NCI-H522 lung was 96.1%; in the test with A549/ATCC NSCLC it was 141%; in the test with 786-0 renal, 96.6%; with COLO 205 colon, 125%; in the test on DU-145 prostate it was 122%; in the test with MALME-3M melanoma, 117%. For the same compound, the growth in the test with MDA-MB-231 breast was 104%; in the test with SF-268 CNS, 106%; in the test on SF-295 CNS, 110%; in the test with SF-539 CNS it was 104%; with M14 melanoma, 102%.
In the case of `O=C(NO)c1ccc(Cn2c(=O)n(CCc3ccccc3)c(=O)c3ccccc32)cc1`, the growth in the test with NCI-H23 lung was 8.96% (active); with NCI-H226 lung it was 48.1%; with NCI-H322M lung it was 43.7%; in the test on HOP-62 NSCLC it was 31.1%; with NCI-H460 lung, 25.2%; in the test on HOP-92 NSCLC, 66.8%. The growth in the test with NCI-H522 lung is 29.9%; with A549/ATCC NSCLC, 33.6%; in the test on 786-0 renal, 45%; in the test on COLO 205 colon, 4.15% (active); with DU-145 prostate, 30.5%; in the test on K-562 leukemia, 35.4%. Further, the growth is 39% in the test with MDA-MB-231 breast; 15.8% in the test on RXF 393 renal; 46.4% with SF-268 CNS; 22.1% with SF-295 CNS; 12.1% in the test on SF-539 CNS; 22.2% in the test with M14 melanoma.
`COc1cnc2c(c1)C(=O)c1c-2n(CCCN2CCOCC2)c(=O)c2cc(Cl)ccc12`: the growth with NCI-H23 lung was 20.6%; in the test on NCI-H226 lung, 20.6%; in the test on NCI-H322M lung, 31.3%; with HOP-62 NSCLC, 4.59% (active); with NCI-H460 lung, 3.15% (active); with HOP-92 NSCLC, 70.4%. Besides, the growth was 24.3% with NCI-H522 lung; 34.9% with A549/ATCC NSCLC; -0.608% (active) with 786-0 renal; 9.49% (active) in the test with COLO 205 colon; 17.8% in the test with DU-145 prostate; 27.5% in the test on K-562 leukemia. Also, the growth in the test on MDA-MB-231 breast was 64.1%; in the test with RXF 393 renal it was 1.67% (active); in the test with SF-268 CNS, 29.1%; in the test with SF-295 CNS it was 8.59% (active); in the test with SF-539 CNS it was 6.36% (active); with M14 melanoma, 11.9%.
As to `CCN(CC)CCCC(C)Nc1cc(-c2ccc(C(F)(F)F)cc2)c(C#N)c2nc3ccccc3n12` (configuration not stated), the growth is 18.6% with NCI-H23 lung; -39.6% (active) in the test on NCI-H226 lung; 38.9% in the test on NCI-H322M lung; 6.94% (active) in the test with HOP-62 NSCLC; -18.8% (active) with NCI-H460 lung; 68.8% in the test on HOP-92 NSCLC. For the same compound, the growth in the test on NCI-H522 lung was 13.1%; in the test with A549/ATCC NSCLC, 17.1%; in the test on 786-0 renal, -83.3% (active); with COLO 205 colon it was -44.6% (active); in the test with DU-145 prostate, 7.4% (active); with K-562 leukemia, -46.1% (active). Moreover, the growth in the test on MDA-MB-231 breast was -38% (active); in the test with RXF 393 renal, -75.7% (active); in the test with SF-268 CNS it was 14.6%; in the test with SF-295 CNS, -25.9% (active); with SF-539 CNS, -75.1% (active); in the test with M14 melanoma, -69.6% (active).
